Experimental findings from PubChem BioAssay (EPA / NIEHS) are described below.

Values joined by “and” are separate entries in the source; they are usually repeats but may differ in a detail not shown here. Identical values can stand only once. Inconclusive results are not listed. Some structures have more than one record in an assay (separate samples or runs), and their calls can disagree. Active and inactive are the calls of the source. The calls were made as follows, unless noted: active = hit-call score of the fitted dose curve at least 0.9, where 1 is the maximum; inactive = score below 0.9.

Read-out in one assay: CD69, CD69 (gene 969)
In words: BSK_SAg_CD69: BioMAP Diversity Plus: SAg Assay for CD69 Biomarker Activity (AID 2283089).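 Also: cell surface CD69 protein quantified by ELISA with fluorescence detection.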 The note with it: primary human HUVEC with PBMC; actives raise or lower the signal. Put shortly: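 ELISA, fluorescence read-out: CD69 on human umbilical vein endothelial cell + PBMC co-culture, 24 h post-dosing. Gain or loss of signal fitted bidirectionally against DMSO baseline.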

Read-out in assay [1]: Monocyte Chemoattractant Protein-1 (MCP1), CCL2 (gene 6347)
In words: BSK_SAg_MCP1: BioMAP Diversity Plus: SAg Assay for Monocyte Chemoattractant Protein-1 (MCP1) Biomarker Activity (AID 2283090). The note with it: primary human HUVEC with PBMC; actives raise or lower the signal. Put shortly:
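MCP-1 levels in the endothelial–PBMC SAg co-culture were quantified by ELISA at 24 h post-dosing; both increases and decreases versus DMSO scored. Cytotoxicity monitored by SRB total protein in parallel cultures.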

Read-out in assay [2]: E-selectin (Homo sapiens) (UniProt P16581)
The assay is described as follows: BSK_SAg_Eselectin: BioMAP Diversity Plus: SAg Assay for Eselectin Biomarker Activity (AID 2283091). Conditions: primary human HUVEC with PBMC; actives raise or lower the signal. Put shortly: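 Co-culture: HUVEC + PBMC. Dose compound; 24 h. ELISA for E-selectin. Bidirectional fit vs DMSO.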

Read-out in assay [3]: Monokine induced gamma interferon (MIG), CXCL9 (gene 4283)
In words: BSK_SAg_MIG: BioMAP Diversity Plus: SAg Assay for Monokine induced gamma interferon (MIG) Biomarker Activity (AID 2283092). The note with it: primary human HUVEC with PBMC; actives raise or lower the signal. Put shortly:
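ELISA readout of MIG/CXCL9; primary human umbilical vein endothelial cells co-cultured with peripheral blood mononuclear cells; 24 h post-dose; gain/loss fit vs DMSO baseline.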

The nature of assay [4]: BSK_SAg_PBMCCytotoxicity: PBMC Cytotoxicity Assessment in the BioMAP Diversity Plus: SAg Assay (AID 2283093).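 Also: PBMC viability measured as Alamar Blue reduction fluorescence at 546/580 nm; fitted both ways against DMSO so a hit may be loss or gain of signal.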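 As to AC50: PBMC superantigen activated with SEB plus TSST-1 one hour after compound addition.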 The note with it: primary human HUVEC with PBMC. Put shortly:
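Compound added to 75,000 PBMC/well for 1 h; SEB and TSST-1 then added at 20 ng/mL final each; 90 h incubation; Alamar Blue 6 h; read 546/580 nm ex/em. Activity fitted bidirectionally relative to DMSO baseline.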

Read-out in assay [5]: Interleukin-8 (IL8), CXCL8 (gene 3576)
In words: BSK_SAg_IL8: BioMAP Diversity Plus: SAg Assay for Interleukin-8 (IL8) Biomarker Activity (AID 2283094). The note with it: primary human HUVEC with PBMC; actives raise or lower the signal. Put shortly:
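Human umbilical vein endothelial cells co-cultured with peripheral blood mononuclear cells; IL-8 measured by ELISA 24 h after chemical dosing. Bidirectional concentration-response fitting used DMSO as negative control and activity baseline.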

Assay [6] can be described thus: BSK_SAg_SRB: Viability Assessment in the BioMAP Diversity Plus: SAg Assay (AID 2283096).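 Also: cells read one day after compound addition; hits may be either gain or loss of signal compared with DMSO.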 The note with it: primary human HUVEC with PBMC. The procedure, abridged:
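Total protein by sulforhodamine B staining, 24 h after dosing, in HUVEC–PBMC co-culture; DMSO-referenced bidirectional fitting.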

For assay [7], the target named is human CYP19A1, CYP19A1 (gene 1588) (UniProt P11511). The assay is described as follows: NVS_ADME_hCYP19A1: NovaScreen (NVS) CYP450-related Enzyme Activity (ADME) Assay for human CYP19A1 (AID 2283098; active = hit-call score of the fitted dose curve at least 0.9, where 1 is the maximum;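 as to AC50: potency for inhibitors seen as loss of fluorescent enzyme signal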). The procedure, abridged: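 Biochem, cell-free; recombinant enzyme + specific substrate; fluorescence intensity at 0.5 h post-dose; 10 uM duplicate primary, conc. series for actives; acetonitrile = negative control/baseline; positive and negative controls on every plate.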

The target in assay [8] is human CYP2C9, CYP2C9 (gene 1559) (UniProt P11712). The assay is described as follows: NVS_ADME_hCYP2C9: NovaScreen (NVS) CYP450-related Enzyme Activity (ADME) Assay for human CYP2C9 (AID 2283108; active = hit-call score of the fitted dose curve at least 0.9, where 1 is the maximum). The procedure, abridged: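 Fluorescence readout of CYP2C9 activity (SF9-expressed human enzyme) at 0.75 h. The primary screen used 10 uM in duplicate, with concentration-response follow-up for actives; acetonitrile was the negative control.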

Assay [9] concerns the target Cytochrome P450 3A4 (Homo sapiens) (UniProt P08684). The assay is described as follows: NVS_ADME_hCYP3A4: NovaScreen (NVS) CYP450-related Enzyme Activity (ADME) Assay for human CYP3A4 (AID 2283110; active = hit-call score of the fitted dose curve at least 0.9, where 1 is the maximum). The procedure, abridged: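 Compounds were first screened in duplicate at 10 uM against recombinant CYP3A4 produced in insect cells, then actives were run in concentration series. Enzyme activity was measured by fluorescence after 0.33 hour, with acetonitrile as baseline.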

The target in assay [10] is human CYP2C8, CYP2C8 (gene 1558) (UniProt P10632). In words: NVS_ADME_hCYP2C8: NovaScreen (NVS) CYP450-related Enzyme Activity (ADME) Assay for human CYP2C8 (AID 2283104). The procedure, abridged:
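Recombinant human CYP2C8 with fluorogenic substrate, 0.5 h, fluorescence intensity; signal loss fitted versus acetonitrile. Screened in duplicate at 10 uM, then actives run in concentration-response up to 20 uM.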

The target of assay [11] is human CYP1A1, CYP1A1 (gene 1543) (UniProt P04798). In words: NVS_ADME_hCYP1A1: NovaScreen (NVS) CYP450-related Enzyme Activity (ADME) Assay for human CYP1A1 (AID 2283100; active = hit-call score of the fitted dose curve at least 0.9, where 1 is the maximum). Put shortly: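 Recombinant hCYP1A1 + fluorogenic substrate, cell-free; 1 h; fluorescence read. Single-point 10 uM (duplicate) → concentration series, max 20 uM. Acetonitrile negative control.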
The target of assay [12] is human CYP2B6, CYP2B6 (gene 1555) (UniProt P20813). The assay is described as follows: NVS_ADME_hCYP2B6: NovaScreen (NVS) CYP450-related Enzyme Activity (ADME) Assay for human CYP2B6 (AID 2283101; active = hit-call score of the fitted dose curve at least 0.9, where 1 is the maximum). Put shortly:
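Fluorescence-based enzyme activity of recombinant human CYP2B6, measured 1 h post-dose against acetonitrile vehicle baseline. Screened at a single concentration of 10 uM in duplicate before concentration-response follow-up.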

The target of assay [13] is human CYP2J2, CYP2J2 (gene 1573) (UniProt P51589). The assay is described as follows: NVS_ADME_hCYP2J2: NovaScreen (NVS) CYP450-related Enzyme Activity (ADME) Assay for human CYP2J2 (AID 2283106; active = hit-call score of the fitted dose curve at least 0.9, where 1 is the maximum). The procedure, abridged: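 Cell-free assay of recombinant CYP2J2 with a fluorogenic substrate, read 1 h after dosing; loss of signal versus acetonitrile. Primary screen at 10 uM in duplicate, then concentration-response up to 20 uM for chemicals passing threshold (e.g., 30% inhibition).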

Assay [14] has as its target Cytochrome P450 2C19 (Homo sapiens) (UniProt P33261). The assay is described as follows: NVS_ADME_hCYP2C19: NovaScreen (NVS) CYP450-related Enzyme Activity (ADME) Assay for human CYP2C19 (AID 2283113; active = hit-call score of the fitted dose curve at least 0.9, where 1 is the maximum;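 as to AC50: potency for inhibition seen as loss of fluorescent signal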). The procedure, abridged:
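Fluorescence intensity was measured 1 hour after chemicals were added to insect-cell-derived recombinant CYP2C19 with fluorogenic substrate. Decreased signal versus acetonitrile control was taken as reduced enzyme activity; initial testing used 10 uM in duplicate.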

The target of assay [15] is rat CYP1A2, Cyp1a2 (gene 24297) (UniProt P04799). In words: NVS_ADME_rCYP1A2: NovaScreen (NVS) CYP450-related Enzyme Activity (ADME) Assay for rat CYP1A2 (AID 2283115; active = hit-call score of the fitted dose curve at least 0.9, where 1 is the maximum). Put shortly: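 Cell-free recombinant rat enzyme with fluorogenic substrate, read by fluorescence intensity 1 hour after dosing. Loss of signal versus acetonitrile negative control; primary screen at 10 uM in duplicate, actives followed in concentration series.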

Assay [16] deals with human CYP2A6, CYP2A6 (gene 1548) (UniProt P11509). The assay is described as follows: NVS_ADME_hCYP2A6: NovaScreen (NVS) CYP450-related Enzyme Activity (ADME) Assay for human CYP2A6 (AID 2283099; active = hit-call score of the fitted dose curve at least 0.9, where 1 is the maximum). The procedure, abridged: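 Fluorescent substrate turnover by recombinant CYP2A6 (insect cell source), 0.5 h read. Screen: 10 uM, duplicate; threshold hits (e.g. 30% inhibition) → singleton concentration-response, top 20 uM. Positive and negative controls on every plate.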

Assay [17] has as its target human CYP2D6, CYP2D6 (gene 1565) (UniProt P10635). The assay is described as follows: NVS_ADME_hCYP2D6: NovaScreen (NVS) CYP450-related Enzyme Activity (ADME) Assay for human CYP2D6 (AID 2283107; active = hit-call score of the fitted dose curve at least 0.9, where 1 is the maximum). The procedure, abridged: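 Insect-cell recombinant enzyme + fluorogenic substrate, cell-free; 1 h incubation; fluorescence intensity readout. Acetonitrile = neg. ctrl/baseline. Single-point 10 uM, duplicate; follow-up concentration series.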

Sequence of human CYP19A1, CYP19A1 (gene 1588) (P11511 whole entry, looked up): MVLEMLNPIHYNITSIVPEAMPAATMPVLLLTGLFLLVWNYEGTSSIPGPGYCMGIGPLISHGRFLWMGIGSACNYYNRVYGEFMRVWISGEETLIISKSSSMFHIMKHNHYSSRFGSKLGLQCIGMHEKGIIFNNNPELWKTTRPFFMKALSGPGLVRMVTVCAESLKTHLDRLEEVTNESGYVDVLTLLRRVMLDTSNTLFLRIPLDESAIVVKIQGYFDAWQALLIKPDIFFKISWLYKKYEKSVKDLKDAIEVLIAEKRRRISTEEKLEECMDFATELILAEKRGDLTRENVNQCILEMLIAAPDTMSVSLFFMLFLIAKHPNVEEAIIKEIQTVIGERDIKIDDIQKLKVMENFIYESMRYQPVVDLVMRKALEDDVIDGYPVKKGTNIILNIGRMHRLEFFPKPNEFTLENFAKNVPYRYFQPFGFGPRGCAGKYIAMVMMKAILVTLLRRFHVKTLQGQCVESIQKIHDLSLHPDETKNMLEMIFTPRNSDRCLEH
Sequence of Cytochrome P450 3A4 (Homo sapiens) (P08684 whole entry, looked up): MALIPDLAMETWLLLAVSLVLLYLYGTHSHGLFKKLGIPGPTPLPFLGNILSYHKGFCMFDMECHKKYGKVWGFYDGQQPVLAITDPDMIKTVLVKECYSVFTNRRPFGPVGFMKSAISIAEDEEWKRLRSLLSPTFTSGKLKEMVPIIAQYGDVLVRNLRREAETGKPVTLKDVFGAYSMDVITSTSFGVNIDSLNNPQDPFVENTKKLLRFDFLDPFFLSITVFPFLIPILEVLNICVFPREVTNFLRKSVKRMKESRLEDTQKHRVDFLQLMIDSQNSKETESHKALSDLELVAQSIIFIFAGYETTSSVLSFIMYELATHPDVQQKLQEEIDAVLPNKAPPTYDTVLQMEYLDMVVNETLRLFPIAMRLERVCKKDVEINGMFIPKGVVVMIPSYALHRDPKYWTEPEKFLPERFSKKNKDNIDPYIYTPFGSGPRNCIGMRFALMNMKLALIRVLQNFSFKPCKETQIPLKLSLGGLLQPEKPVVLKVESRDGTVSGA
Sequence of human CYP2J2, CYP2J2 (gene 1573) (P51589 whole entry, looked up): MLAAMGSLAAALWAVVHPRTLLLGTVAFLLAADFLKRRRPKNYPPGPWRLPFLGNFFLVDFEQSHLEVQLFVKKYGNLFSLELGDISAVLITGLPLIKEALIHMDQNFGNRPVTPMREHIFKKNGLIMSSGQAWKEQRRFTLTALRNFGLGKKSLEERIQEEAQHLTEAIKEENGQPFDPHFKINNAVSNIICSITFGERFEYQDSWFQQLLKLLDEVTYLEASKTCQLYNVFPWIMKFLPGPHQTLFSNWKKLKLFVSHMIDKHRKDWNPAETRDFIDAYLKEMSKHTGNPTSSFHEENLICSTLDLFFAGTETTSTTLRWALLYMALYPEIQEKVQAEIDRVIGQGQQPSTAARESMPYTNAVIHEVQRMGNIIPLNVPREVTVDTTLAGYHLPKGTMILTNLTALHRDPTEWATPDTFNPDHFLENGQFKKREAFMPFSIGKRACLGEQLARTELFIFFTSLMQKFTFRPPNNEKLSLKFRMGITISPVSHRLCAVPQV
Sequence of human CYP2C8, CYP2C8 (gene 1558) (P10632 whole entry, looked up): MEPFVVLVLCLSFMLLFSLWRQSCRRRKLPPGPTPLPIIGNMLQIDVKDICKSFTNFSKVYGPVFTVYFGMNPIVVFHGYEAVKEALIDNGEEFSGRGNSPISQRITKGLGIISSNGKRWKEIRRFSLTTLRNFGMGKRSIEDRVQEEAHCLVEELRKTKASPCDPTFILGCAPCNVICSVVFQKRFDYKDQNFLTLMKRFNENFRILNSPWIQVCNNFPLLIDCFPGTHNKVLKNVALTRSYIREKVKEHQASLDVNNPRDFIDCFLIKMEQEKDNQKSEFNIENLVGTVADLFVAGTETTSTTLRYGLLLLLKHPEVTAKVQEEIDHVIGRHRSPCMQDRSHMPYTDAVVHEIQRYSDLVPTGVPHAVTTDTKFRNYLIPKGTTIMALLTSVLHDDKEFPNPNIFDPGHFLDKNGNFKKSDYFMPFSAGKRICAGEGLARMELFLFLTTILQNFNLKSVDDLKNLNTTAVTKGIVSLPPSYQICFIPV
Sequence of human CYP2C9, CYP2C9 (gene 1559) (P11712 whole entry, looked up): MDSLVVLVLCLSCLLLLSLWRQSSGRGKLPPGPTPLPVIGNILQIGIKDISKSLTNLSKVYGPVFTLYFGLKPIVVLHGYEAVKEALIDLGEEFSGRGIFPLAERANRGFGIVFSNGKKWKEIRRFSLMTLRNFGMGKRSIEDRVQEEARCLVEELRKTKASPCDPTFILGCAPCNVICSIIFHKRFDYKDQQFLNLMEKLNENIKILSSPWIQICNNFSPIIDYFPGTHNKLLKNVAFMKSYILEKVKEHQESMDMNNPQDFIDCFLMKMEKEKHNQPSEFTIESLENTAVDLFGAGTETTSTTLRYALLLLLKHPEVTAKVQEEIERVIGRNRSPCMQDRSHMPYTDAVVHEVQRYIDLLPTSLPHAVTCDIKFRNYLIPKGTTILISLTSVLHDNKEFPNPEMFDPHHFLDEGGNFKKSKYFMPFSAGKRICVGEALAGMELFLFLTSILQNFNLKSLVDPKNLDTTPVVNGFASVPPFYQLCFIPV
Sequence of E-selectin (Homo sapiens) (P16581 whole entry, looked up): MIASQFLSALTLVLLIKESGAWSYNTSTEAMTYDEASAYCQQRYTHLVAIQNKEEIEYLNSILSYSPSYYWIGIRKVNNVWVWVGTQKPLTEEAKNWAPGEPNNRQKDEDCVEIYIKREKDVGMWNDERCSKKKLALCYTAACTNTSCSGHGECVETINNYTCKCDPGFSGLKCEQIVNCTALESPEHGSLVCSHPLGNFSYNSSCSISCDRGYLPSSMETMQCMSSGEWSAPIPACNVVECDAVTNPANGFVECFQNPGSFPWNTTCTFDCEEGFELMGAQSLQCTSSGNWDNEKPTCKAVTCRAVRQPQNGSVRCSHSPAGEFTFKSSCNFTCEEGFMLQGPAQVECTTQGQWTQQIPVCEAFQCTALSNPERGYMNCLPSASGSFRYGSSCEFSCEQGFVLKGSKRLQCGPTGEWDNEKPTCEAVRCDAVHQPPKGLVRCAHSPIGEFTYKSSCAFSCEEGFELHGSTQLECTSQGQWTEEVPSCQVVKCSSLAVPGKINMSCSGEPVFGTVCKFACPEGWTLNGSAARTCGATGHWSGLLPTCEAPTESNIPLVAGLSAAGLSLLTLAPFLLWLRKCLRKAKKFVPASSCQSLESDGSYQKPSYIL
Sequence of human CYP1A1, CYP1A1 (gene 1543) (P04798 whole entry, looked up): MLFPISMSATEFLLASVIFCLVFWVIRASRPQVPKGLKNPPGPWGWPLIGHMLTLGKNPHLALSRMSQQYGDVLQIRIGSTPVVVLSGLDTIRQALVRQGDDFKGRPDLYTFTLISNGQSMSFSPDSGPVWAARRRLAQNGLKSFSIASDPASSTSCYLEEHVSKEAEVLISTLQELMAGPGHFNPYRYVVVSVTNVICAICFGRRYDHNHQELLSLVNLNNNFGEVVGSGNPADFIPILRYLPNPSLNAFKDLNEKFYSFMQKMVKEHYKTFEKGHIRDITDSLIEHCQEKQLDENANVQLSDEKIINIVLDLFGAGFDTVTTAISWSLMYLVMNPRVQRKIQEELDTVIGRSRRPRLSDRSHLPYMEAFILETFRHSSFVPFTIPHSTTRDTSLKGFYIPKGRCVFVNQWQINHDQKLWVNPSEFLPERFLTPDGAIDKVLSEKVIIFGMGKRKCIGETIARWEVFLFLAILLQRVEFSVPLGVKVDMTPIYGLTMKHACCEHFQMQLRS
Sequence of human CYP2B6, CYP2B6 (gene 1555) (P20813 whole entry, looked up): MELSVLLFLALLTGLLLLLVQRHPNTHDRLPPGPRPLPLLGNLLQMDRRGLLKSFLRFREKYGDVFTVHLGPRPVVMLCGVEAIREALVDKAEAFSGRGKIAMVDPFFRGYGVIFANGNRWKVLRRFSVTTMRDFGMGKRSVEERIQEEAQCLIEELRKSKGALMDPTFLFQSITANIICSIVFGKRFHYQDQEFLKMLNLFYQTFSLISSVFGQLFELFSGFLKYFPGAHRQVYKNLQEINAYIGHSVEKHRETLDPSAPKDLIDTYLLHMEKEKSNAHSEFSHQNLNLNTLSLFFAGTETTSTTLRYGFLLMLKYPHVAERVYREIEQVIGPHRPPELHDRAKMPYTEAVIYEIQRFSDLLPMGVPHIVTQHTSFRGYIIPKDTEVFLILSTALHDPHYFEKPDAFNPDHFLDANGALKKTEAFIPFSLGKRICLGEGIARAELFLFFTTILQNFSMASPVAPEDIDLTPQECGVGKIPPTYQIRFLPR
Sequence of rat CYP1A2, Cyp1a2 (gene 24297) (P04799 whole entry, looked up): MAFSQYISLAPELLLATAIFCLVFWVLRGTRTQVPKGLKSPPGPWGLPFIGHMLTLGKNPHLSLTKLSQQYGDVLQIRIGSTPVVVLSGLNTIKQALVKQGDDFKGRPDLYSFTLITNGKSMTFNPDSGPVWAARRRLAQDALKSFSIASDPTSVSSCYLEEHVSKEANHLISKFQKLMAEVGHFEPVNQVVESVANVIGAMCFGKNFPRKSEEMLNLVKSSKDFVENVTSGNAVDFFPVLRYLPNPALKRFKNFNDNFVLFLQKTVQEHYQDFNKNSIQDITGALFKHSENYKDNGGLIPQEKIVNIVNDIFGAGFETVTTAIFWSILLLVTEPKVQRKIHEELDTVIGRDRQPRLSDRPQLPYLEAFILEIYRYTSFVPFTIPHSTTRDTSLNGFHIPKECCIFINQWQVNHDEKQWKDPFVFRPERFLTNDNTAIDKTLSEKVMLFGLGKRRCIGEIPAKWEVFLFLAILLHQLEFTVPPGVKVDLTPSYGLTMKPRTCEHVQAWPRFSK

Regarding `CO/C=C(/C(=O)OC)c1ccccc1Oc1cc(Oc2ccccc2C#N)ncn1`, the AC50 in the assay with CD69, CD69 (gene 969) was 12.3 µM (active) [middle of 4 runs]; in [1], 26.6 µM (active) and 25.4 µM (active); in assay [2] it was 17.4 µM (active) [middle of 4 runs]; in [3], 34.9 µM (active) and 34.2 µM (active) and 30 µM (active); in assay [4] it was 6.9 µM (active) and 5.28 µM (active) and 13 µM (active); in [5], 12.5 µM (active) [middle of 4 runs]. Also, the AC50 in [6] was 21.1 µM (active) and 15.4 µM (active). Also, the result in assay [1], in assay [3], in assay [4], in assay [6], in assay [7] and in assay [8] was inactive. In assay [9], the result was inactive.

`CCc1nn(C)c(C(=O)NCc2ccc(C(C)(C)C)cc2)c1Cl`: the AC50 is 3.99 µM (active) in the assay with CD69, CD69 (gene 969); 20 µM (active) in assay [1]; 3.97 µM (active) in assay [2]; 34.7 µM (active) in assay [3]; 34.8 µM (active) in assay [4]; 5.02 µM (active) in assay [5]. Besides, in [6], the AC50 was 29.4 µM (active). In addition, the molecule was classed as inactive in assay [10].

`CC1COC(Cn2cncn2)(c2ccc(Oc3ccc(Cl)cc3)cc2Cl)O1` (stereo not drawn): the AC50 is 18.8 µM (active) with CD69, CD69 (gene 969); 23.8 µM (active) in [1]; 13.1 µM (active) in [2]; 31.3 µM (active) in assay [3]; 33.2 µM (active) in [4]; 15.8 µM (active) in assay [5]. For the same molecule, the AC50 was 29.6 µM (active) in assay [6]; 0.706 µM (active) in [7]; 1.63 µM (active) in assay [11]; 1.71 µM (active) in assay [12]; 2.74 µM (active) in assay [10]; 0.438 µM (active) in assay [13]. Besides, the values for the AC50 in assay [8] and in assay [14] were 1.34 µM (active) and 25.8 nM (active), respectively.

`O=C(Nc1ccccc1)Nc1ccnc(Cl)c1`: the AC50 was 20 µM (active) in the assay with CD69, CD69 (gene 969); 14.2 µM (active) in assay [2]; 20 µM (active) in [5]; 9.34 µM (active) in assay [11]; 2.15 µM (active) in assay [13]; 2.46 µM (active) in assay [8]. The result in [1], in assay [3], in assay [4], in assay [6], in assay [7] and in [15] was inactive.

For the molecule `CN(C)C(=S)SSC(=S)N(C)C`, the AC50 in the assay with CD69, CD69 (gene 969) was 28.3 µM (active); in assay [1], 28.7 µM (active); in assay [2], 24.8 µM (active); in assay [3], 36.6 µM (active); in assay [4], 3.87 µM (active); in [5] it was 18.6 µM (active). Besides, the AC50 is 35.3 µM (active) in assay [6]; 6.56 µM (active) in assay [13]; 2.15 µM (active) in assay [17]; 1.92 µM (active) in assay [8]; 780 nM (active) in assay [14]. Besides, the molecule was classed as inactive in assay [16], in [9] and in [15].

Take `CCCCC(CC)COC(=O)c1ccccc1C(=O)OCC(CC)CCCC` (stereo not drawn): the AC50 in the assay with CD69, CD69 (gene 969) was 5.92 µM (active); in [6], 5 µM (active); in assay [7] it was 3.05 µM (active). Moreover, the result in [1], in assay [2], in assay [3], in [4], in assay [5] and in [8] was inactive. For the same molecule, the molecule was classed as inactive in assay [14].

For `CCCN(CCC)c1c([N+](=O)[O-])cc(S(N)(=O)=O)cc1[N+](=O)[O-]`, the AC50 is 32.6 µM (active) [middle of 4 runs] with CD69, CD69 (gene 969); 34.8 µM (active) [middle of 4 runs] in assay [1]; 33.1 µM (active) and 31.4 µM (active) and 30 µM (active) in [2]; 39.5 µM (active) [middle of 4 runs] in assay [3]; 30.7 µM (active) [middle of 4 runs] in [4]; 39.7 µM (active) [middle of 4 runs] in assay [5]. The AC50 is 32.3 µM (active) [middle of 4 runs] in assay [6], 4.89 µM (active) in [10] and 1.34 µM (active) [middle of 4 runs] in assay [14]. The call in assay [12] and in [9] was inactive.
